Screens from PubChem BioAssay.
TRPM1 prom inh = inhibitors of MITF-driven TRPM1 promoter in melanoma cells. SK-MEL-5 TRPM1 promoter luciferase, 24 h. 0.83% of 330,000 active. inhibition, % at 12.5 µM;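 active means mean inhibition across replicates of 60% or more, whatever share of single replicates reaches that level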
Glyco luc inh = N-linked glycosylation inhibition; D54 ERlucT glycosylation luciferase reporter, 24 h; percent of 100 nM tunicamycin response; reporter increase, % at 12.5 µM; 0.23% of 360,000 active;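 active means mean luciferase reporter signal, scaled so untreated is 0 and the glycosylation-blocking control 100, at or above a set limit in every replicate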;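 further: luciferase carries N-glycosylation sites so blocking glycosylation raises the light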
Wnt bcat act = Wnt/beta-catenin pathway activation | Wnt/beta-catenin reporter cell assay, activator, plate reader | activation, % at 9.35 µM | 1.2% of 300,000 active | AID 743398; in the data active means activation above about 30%, passing the limit was not always enough
MITF TRPM1 HTS = MITF TRPM1 promoter activation in melanoma cells; SK-MEL-5 TRPM1-promoter luciferase, 24 h; % of positive control, neutral wells = 0; activation, % at 12.5 µM; 0.75% of 300,000 active; AID 588334;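 active means mean activation of at least 80% with every replicate also reaching 80%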
PfHsp90 yeast 2 = inhibits growth of yeast expressing Plasmodium falciparum Hsp90. S. cerevisiae expressing PfHsp90, BacTiter-Glo ATP, 48 h; yeast lacking PDR1 and PDR3 efflux regulators. inhibition, % at 9.4 µM. 0.32% of 310,000 active. AID 504621;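 active means every replicate shows inhibition above about 80%, whatever the replicate mean, limit read from the data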
NSD2 HMT inh = blocks human histone methyltransferase NSD2 | inhibition, % at 12.5 µM | O96028 | AID 743445 | NSD2 peptide methylation, AlphaScreen, 120 min | 0.54% of 310,000 active; in the data active means inhibition above about 50%
Alpha artifact = interferes with AlphaScreen signal, flagging NSD2 false positives | shares compounds with NSD2 HMT inh | AlphaScreen artifact counterscreen, preloaded methylated H4 peptide | AC35, µM (titrated, usually from 10 µM) | 9.4% of 1,500 active; call rule not given here
Each line names hits and unclear results; the compound was inactive in the other large screens (follow-up assays come after a bar, where shown). Most compounds without a hit are left out; they make up all but 2.9% or so of the library.

O=C(COc1ccccc1)N/N=C/c1sc(=O)n(Cc2cccc(C(=O)O)c2)c1Cl	NSD2 HMT inh 62.2 | Alpha artifact inactive
CNc1sc(C(=O)c2cccs2)c(N)c1-c1nc2ccccc2s1	MITF TRPM1 HTS 98 (no result: Wnt bcat act)
Cc1ccc(C)c(NC(=O)c2ccccn2)c1	none (no result: PfHsp90 yeast 2)
O=C(NCCCN1CCCC1=O)Nc1ccc(Cl)cc1Cl	NSD2 HMT inh 50.5 | Alpha artifact inactive
CCOC(=O)N1CCN(C(=S)NCCOC)CC1	NSD2 HMT inh 69.2 | Alpha artifact inactive
O=C(N/N=C/c1cccs1)C(=O)Nc1cccc(Cl)c1	none
COc1ccc(/C=C(\C#N)C(=O)N=CN(C)C)cc1	none
CN[C@H]1CCc2cc(OC)c(OC)c(OC)c2-c2ccc(N(C)CC(OC)OC)c(=O)cc21	none
COC(=O)c1c(NC(C)=O)sc(C(=O)N2CCOCC2)c1C	none
COc1ccc(CN2CC[C@H]3C=CCc4cccc(c43)C2)cc1	none (no result: NSD2 HMT inh)
Cc1ccc(S(=O)(=O)N2CCCC(N3CCOCC3)C2)cc1Cl (stereo unspecified)	NSD2 HMT inh 53.0 (no result: MITF TRPM1 HTS) | Alpha artifact inactive
COc1cc(NC(C)CCCN)c2ncccc2c1Oc1ccccc1 (stereo unspecified)	NSD2 HMT inh 63.2 | Alpha artifact inactive
CC(C)(C)OC(=O)C[C@H]1C/C=C\C[C@@H](CC(=O)N[C@@H](CO)Cc2ccccc2)C(=O)N2CCC[C@@H]2COC1=O	none (no result: NSD2 HMT inh)
O=C1c2cccc(Sc3ccccc3)c2C(=O)c2c(Sc3ccccc3)cccc21	NSD2 HMT inh 75.6 (no result: MITF TRPM1 HTS) | Alpha artifact inactive
COC(=O)C1=C(C)N(Cc2cccc(C(F)(F)F)c2)C(=NCc2ccccc2C(F)(F)F)NC1c1cccc(C(F)(F)F)c1 (stereo unspecified)	none (no result: TRPM1 prom inh, Glyco luc inh, MITF TRPM1 HTS, PfHsp90 yeast 2, NSD2 HMT inh)
CCCc1cc2c(=O)c(-c3ccc4c(c3)OCCO4)coc2cc1OS(C)(=O)=O	none
COc1ccccc1-n1cc(CN2CCc3onc(-c4ccc(Br)cc4)c3C2=O)nn1	none (no result: TRPM1 prom inh, Glyco luc inh, MITF TRPM1 HTS, PfHsp90 yeast 2)
O=C(CSc1ccc(-c2cccnc2)nn1)N1CCCCCC1	none (no result: PfHsp90 yeast 2)
CCN(CC)CCNC(=O)c1ccc(N2CCCCC2)c(NS(=O)(=O)c2ccc(C)cc2)c1	none
O=C(N[C@@H](Cc1cccnc1)C(=O)N1CCC[C@H]1C(=O)NCCc1ccccc1Cl)c1ccco1	none (no result: TRPM1 prom inh, Glyco luc inh, MITF TRPM1 HTS, PfHsp90 yeast 2, NSD2 HMT inh)
CC(NC(=O)CN1C(=O)NC2(CCCC2)C1=O)c1ccc2ccccc2c1 (stereo unspecified)	none (no result: TRPM1 prom inh, MITF TRPM1 HTS)
CCCCn1c(=O)[nH]c2nc3cc(N)ccc3nc2c1=O	NSD2 HMT inh 110.4 | Alpha artifact inactive
O=C(/C=C/c1ccco1)NC(=S)Nc1ccc(C(=O)O)cc1	NSD2 HMT inh 65.9 | Alpha artifact inactive
COC(=O)CC1=NN(c2ccc(OC)cc2)C(=O)/C1=C\c1ccc(Cl)cc1	NSD2 HMT inh 55.0 | Alpha artifact inactive
CCOC(=O)N1CCN(C(=O)c2ccc3oc(CCc4ccccc4)nc3c2)CC1	none (no result: TRPM1 prom inh, MITF TRPM1 HTS, PfHsp90 yeast 2)
CC1C/C(=C\c2cccnc2)C(=O)/C(=C/c2cccnc2)C1 (stereo unspecified)	TRPM1 prom inh 97.5, NSD2 HMT inh 57.8 (no result: Wnt bcat act) | Alpha artifact inactive
CCOC(=O)C1=C(C)N(C)C(=S)NC1c1ccccc1Cl (stereo unspecified)	NSD2 HMT inh 96.0 (no result: Wnt bcat act) | Alpha artifact inactive
CC(=O)Oc1cc(C)c(Cl)c2c(OC(C)=O)cc(C(C)=O)c(O)c12	none (no result: TRPM1 prom inh, Glyco luc inh, MITF TRPM1 HTS, PfHsp90 yeast 2)
O=c1c2ccccc2nc(/C=C/c2ccc([N+](=O)[O-])cc2)n1CCCO	none (no result: Wnt bcat act)
CC(C)(N[C@@H](Cc1c[nH]c2ccccc12)C(=O)NCC(c1ccccc1)c1ccccc1)C(=O)NC1CCCCC1	none (no result: TRPM1 prom inh, Glyco luc inh, Wnt bcat act, MITF TRPM1 HTS, PfHsp90 yeast 2)
Cc1ccc(S(=O)(=O)c2ccc(Cl)cc2)cc1S(=O)(=O)N1CCOCC1	NSD2 HMT inh 116.3 (no result: MITF TRPM1 HTS, PfHsp90 yeast 2) | Alpha artifact inactive
O=C(CCCN1C(=O)/C(=C/c2ccco2)SC1=S)Nc1cccc(C(=O)O)c1	NSD2 HMT inh 124.5 | Alpha artifact inactive
Nn1cnnc1N/N=C\c1ccc(-c2ccccc2[N+](=O)[O-])o1	NSD2 HMT inh 97.5 | Alpha artifact inactive
O=C(NCCCn1ccnc1)C1CCN(S(=O)(=O)c2ccc(F)cc2)CC1	NSD2 HMT inh 57.0 (no result: MITF TRPM1 HTS) | Alpha artifact inactive
Cc1ccccc1CS(=O)(=O)CC(O)CN1CCCC1=O (stereo unspecified)	NSD2 HMT inh 128.7 | Alpha artifact inactive
CCOC(=O)C1CCN(S(=O)(=O)c2ccc3c(c2)CC(=O)N3C)CC1	none
